# Bioassay records (PubChem)
# Only a selection was taken, and hits are over-represented in it overall.
# Shiga toxin inh = Shiga toxin inhibition; Vero cells, Shiga toxin protein synthesis inhibition reporter; inhibition, % at 38.7 µM; hit rate 9.2% among 290,000; in the data active = inhibition mostly above about 28%, no sharp cut-off; inactive = mostly below about 43%
# NS1 function inh = blocks influenza NS1 protein function. Potency, µM (highest dose often 46.1 µM). hit rate 0.4% among 270,000; calls by dose curve; note: actives are rising curves; nearly all actives have a fitted effect of over 50% in size
#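 OD600 was taken as the measure of yeast growth restored by compound in an NS1-expressing S. cerevisiae strain. Cells had been washed out of glucose medium and diluted 1:100 into galactose -URA medium, pH 6.0.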
# AmpC no deterg = AmpC beta-lactamase inhibition without detergent. P00811. AmpC nitrocefin hydrolysis, absorbance 480 nm, 0.0001% Triton. Potency, µM (series often up to 57.1 µM), usual class: inhibitors. hit rate 0.52% among 330,000; note: nearly all actives have a fitted effect of over 20% in size
# Target sequence (P00811 whole entry, looked up): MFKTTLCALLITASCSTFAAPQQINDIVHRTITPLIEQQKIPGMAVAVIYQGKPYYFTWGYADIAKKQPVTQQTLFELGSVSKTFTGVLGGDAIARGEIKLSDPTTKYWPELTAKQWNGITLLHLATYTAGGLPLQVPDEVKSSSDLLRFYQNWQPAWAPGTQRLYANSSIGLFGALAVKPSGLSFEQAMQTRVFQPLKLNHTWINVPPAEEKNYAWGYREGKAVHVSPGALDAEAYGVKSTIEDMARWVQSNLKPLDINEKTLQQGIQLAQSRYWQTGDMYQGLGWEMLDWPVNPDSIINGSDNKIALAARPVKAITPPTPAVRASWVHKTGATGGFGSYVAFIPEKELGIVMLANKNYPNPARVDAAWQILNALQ
#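 AmpC (5.3 nM in the dispensed reagent) in 20 mM phosphate pH 7.0 with 0.01% (detergent screen) or 0.0001% Triton X-100 was preincubated with compounds for 15 min at room temperature. Nitrocefin was then added from an 800 uM solution, and hydrolysis was followed at 480 nm.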
# AmpC inh detg = inhibitors of E. coli AmpC beta-lactamase with detergent; P00811; AmpC hydrolysis of nitrocefin, absorbance 480 nm, 0.01% Triton; Potency, µM (titrated, usually from 114 µM), actives largely listed as inhibitors; hit rate 0.041% among 370,000; AID 485294; note: nearly all actives have a fitted effect of over 25% in size
#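 20 mM phosphate pH 7.0 + 0.01% (detergent screen) or 0.0001% Triton X-100; 5.3 nM AmpC reagent; cpd preinc 15 min RT; nitrocefin (800 uM stock) to start; A480 q20 s × 4 min; Activity was normalised to no-enzyme and no-compound control wells.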
# CHX counter = affects cycloheximide protein synthesis inhibition readout, counter-screen. cell reporter, cycloheximide protein synthesis inhibition counterscreen. AID 2314. hit rate 12% among 300,000. max response, %; in the data active = max response mostly above about 13%, no sharp cut-off; inactive = mostly below about 14%; note: read at 38.3 µM for the half of the compounds with a filed dose
# A number is an active result; – = inactive; ? = inconclusive; · = not tested or not shown. Unless noted, calls come from the whole dose curve; as a rule, active = well fitted curve in the direction sought with a large enough effect; inconclusive = small, poorly fitted or top-dose-only effect, or another doubt; inactive = no such curve, though single readings can be large; an effect the other way counts as inactive or inconclusive.
SMILES,Shiga toxin inh,NS1 function inh,AmpC no deterg,AmpC inh detg,CHX counter
Cc1ccc(C(=O)/C=C/c2ccccc2)o1,–,–,–,–,40
CC(C)c1ccc(/C=N/N2CCCCC2)cc1,139,·,–,–,31
Cc1ccc(/C=C/C(=O)Nc2nccs2)o1,108,–,–,–,55
Cc1ccc2nc(NC(=O)CSCC(=O)Nc3cc(C)on3)sc2c1,·,·,–,–,·
CC(C)c1nc2cc(C(=O)N(C)Cc3ccc(F)cc3)ccc2o1,80.3,–,–,–,42.5
CC(C)(C)C(=O)OCC(=O)C1CCC2C3CCC4=CC(=O)CCC4(C)C3CCC12C (stereo not drawn),–,·,·,·,–
Cc1cc(OC(C)C(=O)N2CCN(CCc3ccccn3)CC2)ccc1Cl (stereo not drawn),·,·,·,–,·
Cc1ccc(-c2cc(C(=O)NCc3ccccn3)c3ccccc3n2)cc1C,65.8,–,?,–,30.8
Cc1ccc(-n2nc3ccc(N)cc3n2)cc1Cl,67,–,–,–,32
COc1ccc(C2N=C(c3ccccc3)NO2)cc1OC (stereo not drawn),87,–,–,?,22
CN(CC(=O)Nc1ccc(F)cc1)C(=O)CCc1ccccc1,–,–,–,–,–
CCOC(=O)c1cc(S(=O)(=O)NCc2ccc(C)cc2)[nH]n1,·,·,·,–,·
CCOc1ccc(S(=O)(=O)N2CCC(C(=O)OC(C)C(=O)NC3CCCCC3C)CC2)cc1 (stereo not drawn),·,·,–,–,·
CCOC(=O)C1CCCN(S(=O)(=O)c2cccs2)C1 (stereo not drawn),–,?,–,?,–
COc1ccc(/C=C2\SC(N3CCCCC3)=NC2=O)cc1,–,–,–,–,22.3
O=C(Nc1ccccc1F)c1cc2nc(C(F)F)cc(C(F)F)n2n1,52,–,–,–,22
N/C(=N/OCC(=O)Nc1cccc2ccccc12)c1nonc1N,–,–,–,?,–
NC(=O)c1c(NC(=O)c2cccnc2)sc2c1CCCCC2,·,–,–,–,–
CN(CC1COCCO1)C(=O)c1cc(COc2c(F)cccc2F)on1 (stereo not drawn),53,–,–,–,27
Cc1ccc(-c2cc(C(=O)Nc3cc(C)on3)c3ccccc3n2)cc1,–,–,–,?,–
O=C(CSc1nc2ccccc2s1)N/N=C/c1ccco1,–,–,–,–,14
O=C(Nc1ccccc1)ON=C1CCCC1,–,–,–,?,23
COCCCNC1=C(Cl)C(=O)c2ccccc2C1=O,49,–,–,–,33
CCC1S/C(=N/N=C/c2ccco2)N(Cc2ccccc2C)C1=O (stereo not drawn),38,–,–,–,–
Cc1ncoc1C(=O)N1CCc2c([nH]c3ccccc23)C1C1CCCCC1 (stereo not drawn),72,–,–,–,52
SMILES,Shiga toxin inh,NS1 function inh,AmpC no deterg,AmpC inh detg,CHX counter
COc1cc(C2C(C#N)=C(N)OC3=C2C(=O)CC(C)(C)C3)ccc1OCCN1CCOCC1 (stereo not drawn),–,–,–,–,21
COc1ccnc(Oc2ccc(F)cc2)c1C#N,–,–,–,–,–
O=C(Nc1ccc(Nc2ccccc2)cc1)Nc1ccccc1Cl,96.9,–,–,–,41.4
Cc1ccc2c(c1)cc1c(=O)n(CC(=O)N3CCCCC3)nc(C)n12,·,·,·,–,·
COc1cc(CN2CCNC(=O)C2CC(=O)N(C)CCCN2CCOCC2)cc(OC)c1 (stereo not drawn),–,–,–,–,–
CC(=O)c1cc(C(=O)Nc2ccc3ccccc3c2)c(C)o1,–,–,–,–,–
O=C(O)c1cc(-c2ccco2)nc2ccccc12,–,–,–,–,–
Cc1ccc(-c2csc(NC(=O)c3ccc([N+](=O)[O-])o3)n2)cc1,–,–,–,–,–
CC(N=c1ccccn1C(=O)Nc1ccc(Cl)cc1)c1ccco1 (stereo not drawn),65,–,–,–,49
COc1ccc(OCc2cc(C(=O)N(C)C3CCOCC3)no2)c2ccccc12,101,–,–,–,47
COc1ccc2oc(C(=O)Nc3ccccn3)c(C)c2c1,66.0,–,–,–,56.7
CCCCn1c(Oc2cccc(C(=O)OC)c2)nc2c1c(=O)n(C)c(=O)n2C,·,·,·,–,·
Cc1ccc(C)c(OCc2cc(C(=O)N(C)Cc3nccs3)no2)c1,52,–,–,–,23
N#C/C(=N\Nc1cccc(Cl)c1)C(=O)c1ccccc1,–,–,–,–,–
CC1CCCN(C(=O)c2cc3c(=O)n(C)c4ccccc4c3s2)C1 (stereo not drawn),·,·,·,–,·
CN(C)/C=C/C(=O)c1cnc(-c2ccc(Cl)cc2)s1,96.5,·,–,–,51.1
CCCC#CCN1CCN(C23CC4CC(CC(C4)C2)C3)CC1,–,–,–,–,–
